Screens: PubChem BioAssay, National Center for Advancing Translational Sciences (NCATS)
DT40 TDP1 CPT: qHTS for Inhibitors of human tyrosyl-DNA phosphodiesterase 1 (TDP1): qHTS in cells in presence of CPT; chicken DT40 Tdp1-/-;hTDP1 cells + 20 nM CPT, ATP luminescence, 48 h; Potency, µM (top dose mostly 46.2 µM), usual class: inhibitors; AID 686979, 2013; hit rate 12% among 420,000; also: nearly all actives have a fitted effect of over 55% in size
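Chicken DT40 Tdp1-/- cells complemented with human TDP1, 400 cells/well, exposed to compounds plus 20 nM camptothecin for at least 48 h at 37 C; viability read as ATP content by CellTiter-Glo luminescence.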
HT1080 IDH1KD tx: qHTS for induction of synthetic lethality in tumor cells producing 2HG: qHTS for the HT-1080-IDH1KD cell line; HT-1080 IDH1 knockdown viability, ATP luminescence, 48 h; Potency, µM (highest dose often 46.1 µM), hits mostly cytotoxic; hit rate 2% among 360,000; AID 686971, 2013
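After a 2 h attachment period, IDH1KD HT-1080 cells took pin-transferred compound for 48 h at 37 °C; ATP-based luminescence after 10 min room-temperature reagent incubation reported viability.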
IL1B secr inh: qHTS for Inhibitors of Inflammasome Signaling: IL-1-beta AlphaLISA Primary Screen. AID 743279, 2014. THP-1 LPS/ATP IL-1B secretion, AlphaLISA, 16 h; hits give low values. hit rate 4.7% among 360,000. activity change, % at 57.5 µM; in the data active = activity change below about -50%; inconclusive = mostly about -30% to -49%
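THP-1 cells pretreated 1 hr with compounds (up to 57.5 uM final), then stimulated with LPS (250 ng/mL final) plus ATP (1.25 mM final); secreted IL-1B measured by AlphaLISA after 16 hr, decreased signal indicating inhibition.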
12-LOX inh: Primary qHTS assay for inhibitors of human arachidonate 12S-lipoxygenase (ALOX12): Round 2. Polyunsaturated fatty acid lipoxygenase ALOX12 (Homo sapiens), P18054. purified 12hLO, xylenol orange hydroperoxide absorbance. Potency, µM (series often up to 108 µM), most hits filed as inhibitors. hit rate 1.1% among 580,000
Target sequence (P18054 whole entry, looked up): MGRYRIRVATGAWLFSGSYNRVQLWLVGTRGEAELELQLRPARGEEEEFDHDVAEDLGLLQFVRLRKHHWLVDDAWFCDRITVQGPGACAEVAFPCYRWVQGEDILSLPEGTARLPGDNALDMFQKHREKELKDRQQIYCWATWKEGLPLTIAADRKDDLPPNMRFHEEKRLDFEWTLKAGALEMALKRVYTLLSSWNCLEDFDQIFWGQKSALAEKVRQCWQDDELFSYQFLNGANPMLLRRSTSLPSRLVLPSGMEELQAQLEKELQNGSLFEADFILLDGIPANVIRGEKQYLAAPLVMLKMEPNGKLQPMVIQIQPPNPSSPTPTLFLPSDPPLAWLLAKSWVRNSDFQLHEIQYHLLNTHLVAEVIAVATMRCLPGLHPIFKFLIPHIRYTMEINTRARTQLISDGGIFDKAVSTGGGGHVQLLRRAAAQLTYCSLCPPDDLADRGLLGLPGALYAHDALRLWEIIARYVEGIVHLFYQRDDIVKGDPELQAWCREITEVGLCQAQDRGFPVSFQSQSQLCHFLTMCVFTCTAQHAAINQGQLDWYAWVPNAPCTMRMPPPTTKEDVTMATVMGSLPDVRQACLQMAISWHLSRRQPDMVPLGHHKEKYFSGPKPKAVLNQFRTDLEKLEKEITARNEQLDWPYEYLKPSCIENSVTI
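Purified human 12hLO at 150 nM in 25 mM Hepes, 0.01% Triton X-100, pH 7.0, preincubated 15 min at room temperature with compound. Reaction started with 40 uM arachidonic acid, 30 min at room temperature. Hydroperoxide measured by Fe-xylenol orange, 573/405 nm absorbance ratio.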
DT40 TDP1 no CPT: qHTS for Inhibitors of human tyrosyl-DNA phosphodiesterase 1 (TDP1): qHTS in cells in absence of CPT; DT40 Tdp1-/- hTDP1 cells, no CPT, ATP luminescence, 48 h; AID 686978, 2013; hit rate 15% among 420,000; Potency, µM (top dose mostly 46.2 µM), actives largely listed as inhibitors; also: nearly all actives have a fitted effect of over 55% in size
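Growth kinetics read by CellTiter-Glo luminescence after ≥48 hr at 37 °C. Cells: DT40 Tdp1-/- stably carrying human TDP1, 400 per well, compound exposure in the absence of CPT (DMSO vehicle).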
HT1080NT lethal: qHTS for induction of synthetic lethality in tumor cells producing 2HG: qHTS for the HT-1080-NT fibrosarcoma cell line; Potency, µM (top dose mostly 46.1 µM), hits mostly cytotoxic; hit rate 1.6% among 360,000; AID 686970, 2013; HT-1080-NT fibrosarcoma viability, CellTiter-Glo ATP luminescence, 48 h;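 also: NT is the 2HG producing partner of a matched IDH1 knockdown line; nearly all actives have a fitted effect of over 55% in size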
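Luminescent CellTiter-Glo readout after 48 hours of compound exposure at 37 degrees C defined viability of HT-1080-NT cells. Activity was normalized to DMSO wells and cell-free media wells; concentration-response curves were fitted and assigned curve classes.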
Hits are given with their value; . = inactive; ? = inconclusive; / = not tested or not shown; ! = repeats disagree; [ ] = another dose, or the depositor's remark. The sample as a whole holds a higher share of hits than the screen did. Unless noted, calls follow the shape of the dose curve; as a rule, active = well fitted curve in the direction sought with a large enough effect; inconclusive = small, poorly fitted or top-dose-only effect, or another doubt; inactive = no such curve, though single readings can be large; an effect the other way counts as inactive or inconclusive.

SMILES	DT40 TDP1 CPT	HT1080 IDH1KD tx	IL1B secr inh	12-LOX inh	DT40 TDP1 no CPT	HT1080NT lethal
COc1cccc(NC(=O)C2CCCN(S(=O)(=O)c3cccc4cccnc34)C2)c1 (stereo not drawn)	?	.	.	.	?	.
CCn1c(C(=O)NCc2cc(Br)ccc2OC)cc2oc3ccccc3c21	23µM	/	/	.	?	/
CN(C)S(=O)(=O)c1cccc(NC(=S)N/N=C/C(c2ccccc2)c2ccccc2)c1	?	.	.	?	13µM	.
O=C(c1ccc(CS(=O)c2cccc(Cl)c2)o1)N1CCN(c2ccccn2)CC1 (stereo not drawn)	?	?	.	.	9.2µM	?
Cc1noc(C)c1COc1ccccc1C(=O)N1CCN(S(=O)(=O)c2ccccc2F)CC1	?	.	.	.	.	.
COc1cc(OC)cc(C(=O)/C(=C/c2cccnc2)c2nc3ccccc3o2)c1	/	/	/	.	/	/
CCOC(=O)/C(C#N)=C/c1cc(C)n(-c2ccccc2)c1C	16µM	.	.	.	21µM	.
O=C(CCC(=O)c1ccc2c(c1)CCCC2)OCc1ccccc1[N+](=O)[O-]	/	/	/	.	/	/
O=C(Cn1ccccc1=O)Nc1ccc(Br)cc1F	/	/	/	.	/	/
S=C(NN=C1CCCCC1)NC1CCCCC1	/	/	/	.	/	/
O=C(c1ccccc1F)N1c2nc(-c3ccco3)nn2C2(CCCCC2)[C@@H]2CCCC[C@@H]21	?	/	/	.	18µM	/
COc1ccc(C(=O)N2CCC3(CC2)NC(=O)N(Cc2ccccc2)C3=O)cc1	/	/	/	.	/	/
CC1(C(=O)N2CCC(Cc3ccccc3)CC2)CCOCC1	/	/	/	.[12.5 µM]	/	/
O=C(Nc1c(C(=O)N2CCN(c3ccccc3)CC2)oc2ccccc12)c1ccco1	?	/	/	.	?	/
CCn1cc2c3c(cccc31)CN(C(=O)CC(C)(C)C)CC2	/	/	/	.	/	/
CCc1c(-c2ccccc2)nc2ccccc2c1C(=O)NC(C)c1ccccc1 (stereo not drawn)	?	/	/	.	23.1µM	/
O=C(Nc1ccc(C(=O)O)cc1)/C(=C\c1ccccc1)NC(=O)c1ccccc1	.	.	.	?	.	.
NC(Cc1ccc(F)cc1)c1csc(NC(=O)NC(c2ccccc2)c2ccccc2)n1 (stereo not drawn)	14.6µM	16.4µM	-53.2	?	13µM	18.4µM
Cc1cc(C[n+]2cc(Br)ccc2N)c2ncccc2c1	12µM	?	-62	.	10µM	.
CC(C)Cc1ccc(S(=O)(=O)N2CCN(Cc3noc(CCC(=O)N4CCCCC4)n3)CC2)cc1	?	/	/	.	21µM	/
Oc1ccc(C2C(c3ccccc3)=NN=C(c3ccc(Cl)cc3)N2O)c(O)c1 (stereo not drawn)	.	.	?	32µM	.	.
COc1ccc(C2C(=O)N(C3CCCCC3)CC(=O)N2CC2COc3ccccc3O2)cc1 (stereo not drawn)	?	.	.	.	?	.
C=CCNC(=S)N/N=C(\C)c1ccccn1	0.01µM	?	.	?	0.018µM	?
O=C(c1ccccc1)N(Cc1ccco1)Cc1cccs1	?	/	/	.	13µM	/
CCc1cc(=O)n(CC(=O)Nc2cc(OC)c(OC)c(OC)c2)c(-c2ccccc2)n1	/	/	/	.	/	/
SMILES	DT40 TDP1 CPT	HT1080 IDH1KD tx	IL1B secr inh	12-LOX inh	DT40 TDP1 no CPT	HT1080NT lethal
Cn1c(CNC(=O)C(Cc2ccccc2)NC(=O)Cc2ccc(Cl)cc2)cc(=O)n(C)c1=O (stereo not drawn)	/	/	/	.	/	/
FC(F)(F)c1cccc(OCCN2CCN(Cc3ccccc3)CC2)c1	21µM	.	.	?	?	.
COc1cc(C2C(C(=O)Nc3ccccc3)=C(C)Nc3nnnn32)cc(OC)c1OC (stereo not drawn)	.	/	/	.	12µM	/
C=C1C(=O)OC2C=C(C)CCC=C(C)CCC12 (stereo not drawn)	/	/	/	.	/	/
COc1cc(OC)c2ccc(=O)oc2c1C(CC(=O)N1CCOCC1)c1ccc2c(c1)OCO2 (stereo not drawn)	.	.	.	.	.	.
COc1ccccc1NC(=O)Cc1csc(NC(=O)c2ccccc2)n1	?	.	.	.	?	.
O=C(NN1C(=O)/C(=C/c2ccc(O)c(O)c2)SC1=S)c1ccccc1	?	?	.	?	11.6µM	.
COc1ccc(-c2noc(CCC(=O)NCCCN3CCN(c4ccccc4F)CC3)n2)cc1	23.1µM	.	.	.	16.4µM	.
C[C@H](NC(=O)c1nc[nH]c1C(=O)NCCCCCNC(=O)OC(C)(C)C)C(=O)OC(C)(C)C	18µM	.	.	.	16µM	.
CCOc1cc(=O)n2c(c1C(=O)Nc1ccc3c(c1)OCCO3)CCCCC2	/	/	/	.	/	/
O=C(c1ccoc1)N1CCC2(CC1)NC(=O)N(c1ccccc1Cl)N2	/	/	/	1.3µM	/	/
CN(C)S(=O)(=O)N1CCC(Oc2ccc(C(=O)N3C[C@H]4CC[C@H]3C4)cc2)CC1	12µM	.	.	.	21µM	?
COc1cc(OC)cc(OC(C)C(=O)Nc2ccc(F)cc2)c1 (stereo not drawn)	/	/	/	.	/	/
COc1ccc(Cn2c(CNS(=O)(=O)c3ccc(C)c(C)c3)nc3cccnc32)cc1	.	/	/	.	.	/
Brc1ccc(C2C3=C(Nc4ncnn42)c2ccccc2OC3c2ccncc2)cc1 (stereo not drawn)	?	?	?	.	?	?
COc1ccc(Cc2nnc(SCC(=O)Nc3ncc(C)s3)o2)cc1	.	.	.	.	.	.
CC12CCC(=O)N1C(C(=O)NCCN1C(=O)S/C(=C\c3ccccc3Cl)C1=O)CS2 (stereo not drawn)	.	.	.	.	?	.
Oc1cccc2[nH]ncc12	/	/	/	.	/	/
O=C(Cc1cc(=O)[nH][nH]1)N/N=C/C=C/c1ccccc1	?	.	?	.	29.1µM	.
CN(CC(=O)Nc1ccc(F)cc1)C(=O)COc1ncnc2scc(-c3ccc(Cl)cc3)c12	/	/	/	.	/	/
CCOC(=O)c1c(C)[nH]c(CCC(=O)NCc2ccccc2C)c1C	?	/	/	.	13µM	/
Cc1ccc(N=Cc2c(Cl)cccc2Cl)c(C)c1	/	/	/	.	/	/
Cc1cc(OCC(=O)Nc2ccncc2)ccc1Br	?	.	.	.	23µM	.
Fc1ccc(Sc2ccccc2CNC2=NCCN2)cc1	12µM	?	?	?	18µM	.
CCOc1cnn(-c2ccccc2)c(=O)c1Cl	?	16µM	?	.	16µM	?
CCOC(=O)C1(Cc2cccc(OC)c2)CCN(Cc2ccc(C)s2)CC1	20.6µM	?	-118.1	.	18.4µM	.
CS(=O)(=O)c1ccc2nc(NC(=O)c3cc([N+](=O)[O-])cc([N+](=O)[O-])c3)sc2c1	?	.	.	.	?	.
